Rows were chosen to be rich in hits. Some 12% of all compounds tested hit in one or more screens of this group.
G9a block: qHTS Assay for Inhibitors of Histone Lysine Methyltransferase G9a. Histone-lysine N-methyltransferase EHMT2 (Homo sapiens), Q96KQ7. G9a H3K9 monomethylation, AlphaScreen, 2 h. Potency, µM (titrated, usually from 102 µM), inactives show at the top dose activity, negative = inhibition, most hits filed as inhibitors. 350,000 tested, 8.8% active; further: on the % scale 0 is the no-effect control and ±100 the full control effect; nearly all actives have a fitted effect of over 75% in size
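Using a bead-based AlphaScreen, monomethylated H3K9 product from 2 h room-temperature reactions (G9a 20 nM, peptide 500 nM, SAM 20 uM) was detected with 0.5 ug/mL rabbit anti-H3K9me1 antibody.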
JMJD2A Tudor: qHTS Assay for Inhibitors of JMJD2A-Tudor Domain. Potency, µM (highest dose often 114 µM), for the others: at the highest dose activity change, negative = inhibition, usual class: inhibitors. AlphaScreen JMJD2A-Tudor / H3K4me3 peptide binding. 390,000 tested, 4.4% active. Lysine-specific demethylase 4A (Homo sapiens), O75164. AID 504339, 2011; further: on the % scale 0 is the no-effect control and ±100 the full control effect; nearly all actives have a fitted effect of over 50% in size
L3MBTL1 inh: qHTS Assay for the Inhibitors of L3MBTL1; AID 485360, 2010; AlphaScreen L3MBTL1–H3K9me1 peptide binding; Potency, µM (series often up to 57.1 µM), without a hit: top-dose activity, negative = inhibition, hits mostly inhibitors; 230,000 tested, 0.66% active; Lethal(3)malignant brain tumor-like protein 1 (Homo sapiens), Q9Y468; further: on the % scale 0 is the no-effect control and ±100 the full control effect; nearly all actives have a fitted effect of over 60% in size
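First, the protein-peptide complex forms for 30 min at room temperature (L3MBTL1 50 nM, biotinylated H3K9me1 peptide 75 nM). Next, compounds are pin-transferred and incubated 30 min. Finally, AlphaScreen beads are added and read after 30 min.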
HP1b binding inh: HTS for Inhibitors of HP1-beta Chromodomain Interactions with Methylated Histone Tails. Chromobox protein homolog 1 (Homo sapiens), P83916. Potency, µM (series often up to 114 µM), inactives show at the top dose activity change, negative = inhibition, actives largely listed as inhibitors. AlphaScreen HP1-beta / biotin-H3K9me3 peptide binding. 390,000 tested, 0.56% active; further: nearly all actives have a fitted effect of over 70% in size
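HP1-beta protein (50 nM final) preincubated 30 min at room temperature with biotinylated H3(1-18)K9me3 peptide (50 nM) in PBS pH 7.4, 0.01% Tween-20, then compound added for 30 min. AlphaScreen streptavidin donor/nickel chelate acceptor beads (10 ug/mL final), 30 min dark, luminescence read.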
BAZ2B inh: qHTS Assay for Inhibitors of BAZ2B; Bromodomain adjacent to zinc finger domain protein 2B (Homo sapiens), Q9UIF8; AlphaScreen BAZ2B-H3K14Ac peptide displacement; AID 504333, 2011; Potency, µM (series often up to 114 µM), for the others: at the top dose activity change, negative = inhibition, usual class: inhibitors; 360,000 tested, 4.4% active; further: on the % scale 0 is the no-effect control and ±100 the full control effect; nearly all actives have a fitted effect of over 60% in size
Target sequence (Q9UIF8 whole entry, looked up, the tested form may be a part): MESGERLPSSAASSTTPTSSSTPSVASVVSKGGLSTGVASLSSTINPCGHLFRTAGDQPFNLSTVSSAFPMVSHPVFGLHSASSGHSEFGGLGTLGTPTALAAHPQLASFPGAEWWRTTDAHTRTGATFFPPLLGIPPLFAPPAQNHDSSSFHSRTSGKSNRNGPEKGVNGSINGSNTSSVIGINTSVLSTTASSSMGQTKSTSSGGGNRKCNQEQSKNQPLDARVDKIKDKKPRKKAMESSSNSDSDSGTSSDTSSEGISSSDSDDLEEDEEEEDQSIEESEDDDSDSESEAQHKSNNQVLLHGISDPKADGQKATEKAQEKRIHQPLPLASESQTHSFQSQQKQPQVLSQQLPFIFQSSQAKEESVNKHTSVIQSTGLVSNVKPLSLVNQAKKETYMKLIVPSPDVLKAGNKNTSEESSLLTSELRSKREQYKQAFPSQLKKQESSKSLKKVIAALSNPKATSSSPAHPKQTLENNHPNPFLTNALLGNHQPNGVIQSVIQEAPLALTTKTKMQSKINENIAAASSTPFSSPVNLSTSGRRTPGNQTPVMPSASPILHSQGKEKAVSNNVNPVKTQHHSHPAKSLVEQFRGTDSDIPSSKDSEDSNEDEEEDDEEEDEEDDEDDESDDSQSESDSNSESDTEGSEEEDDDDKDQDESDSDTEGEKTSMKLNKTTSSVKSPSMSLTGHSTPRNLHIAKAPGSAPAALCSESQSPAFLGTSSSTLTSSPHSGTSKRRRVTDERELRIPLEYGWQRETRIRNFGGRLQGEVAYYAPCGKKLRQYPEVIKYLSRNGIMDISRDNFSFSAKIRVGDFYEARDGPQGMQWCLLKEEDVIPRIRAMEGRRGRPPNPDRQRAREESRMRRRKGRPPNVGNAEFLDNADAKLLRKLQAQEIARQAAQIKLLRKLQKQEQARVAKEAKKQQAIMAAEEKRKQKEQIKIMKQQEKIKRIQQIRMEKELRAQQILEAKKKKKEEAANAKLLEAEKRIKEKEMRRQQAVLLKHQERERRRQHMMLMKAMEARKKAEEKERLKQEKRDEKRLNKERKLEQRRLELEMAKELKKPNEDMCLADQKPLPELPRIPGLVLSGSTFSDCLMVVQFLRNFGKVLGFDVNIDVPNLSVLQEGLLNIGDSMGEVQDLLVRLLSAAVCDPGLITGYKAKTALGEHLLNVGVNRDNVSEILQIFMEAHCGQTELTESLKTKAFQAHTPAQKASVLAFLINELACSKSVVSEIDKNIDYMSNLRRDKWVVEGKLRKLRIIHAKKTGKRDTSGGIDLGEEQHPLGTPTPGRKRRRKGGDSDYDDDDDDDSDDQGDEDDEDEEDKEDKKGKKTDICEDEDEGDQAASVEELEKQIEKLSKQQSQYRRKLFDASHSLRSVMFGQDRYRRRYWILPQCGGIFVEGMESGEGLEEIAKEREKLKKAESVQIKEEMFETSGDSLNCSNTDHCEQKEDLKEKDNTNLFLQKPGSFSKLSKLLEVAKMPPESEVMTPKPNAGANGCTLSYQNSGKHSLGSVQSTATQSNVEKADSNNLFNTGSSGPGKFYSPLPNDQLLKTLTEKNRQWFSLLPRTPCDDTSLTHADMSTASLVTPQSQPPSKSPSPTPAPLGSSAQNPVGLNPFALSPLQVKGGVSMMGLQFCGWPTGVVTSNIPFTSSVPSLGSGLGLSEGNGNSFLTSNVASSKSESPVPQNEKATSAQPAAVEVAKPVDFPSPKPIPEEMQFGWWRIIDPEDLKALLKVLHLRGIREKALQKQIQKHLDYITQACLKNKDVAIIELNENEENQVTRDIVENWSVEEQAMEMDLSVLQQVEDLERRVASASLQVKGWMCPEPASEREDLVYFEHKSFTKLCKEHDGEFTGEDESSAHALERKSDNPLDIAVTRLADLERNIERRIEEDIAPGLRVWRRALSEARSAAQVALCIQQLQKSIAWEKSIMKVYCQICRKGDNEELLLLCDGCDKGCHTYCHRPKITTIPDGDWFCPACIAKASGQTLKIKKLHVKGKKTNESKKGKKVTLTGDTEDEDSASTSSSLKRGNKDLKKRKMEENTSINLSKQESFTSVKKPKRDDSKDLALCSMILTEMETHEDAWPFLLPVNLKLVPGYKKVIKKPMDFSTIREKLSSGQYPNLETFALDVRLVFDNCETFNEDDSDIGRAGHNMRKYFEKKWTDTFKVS
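BAZ2B 50 nM plus b-H3(5-23)K14Ac 50 nM, PBS pH 7.4/0.01% Tween-20, 30 min RT; compound added (max 110 uM), 30 min RT; streptavidin donor/Ni-chelate acceptor beads 10 ug/mL final, 20 min dark; AlphaScreen read.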
Sfp PPTase inh: qHTS Assay for Inhibitors of Bacillus subtilis Sfp phosphopantetheinyl transferase (PPTase); Biochemical Sfp PPTase activity, qHTS; Potency, µM, without a hit: largest response in the series, negative = inhibition, actives largely listed as inhibitors; 310,000 tested, 3.5% active;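 further: the enzyme is Sfp with the accession as filed and its product quenches rhodamine fluorescence; 0% = enzyme reaction without inhibitor and -100% = no enzyme wells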
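Buffer: 50 mM Hepes-Na pH 7.6, 10 mM MgCl2, 0.01% Nonidet P-40, 0.01% BSA. Enzyme 15 nM, pre-exposed to compound 15 min; substrates then added and fluorescence change tracked over 30 min.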
Active calls of the source: *; ? = inconclusive; · = no result given; [ ] = dose if it differs, or a comment. The call rests on the fitted dose curve; in most records, active means well fitted curve in the direction sought with a large enough effect; inconclusive means small, poorly fitted or top-dose-only effect, or another doubt; inactive means no such curve, though single readings can be large; an effect the other way counts as inactive or inconclusive. Potency means the concentration at half of the fitted maximal effect.

SMILES	G9a block	JMJD2A Tudor	L3MBTL1 inh	HP1b binding inh	BAZ2B inh	Sfp PPTase inh
CCOc1ccc(Nc2nc(C)c(NC(=O)c3cccc(F)c3)c(Nc3ccc(OCC)cc3)n2)cc1	20µM*	?	·	39%	3%	·
CCCNC(=O)OC[C@@H]1O[C@H](CCO/N=C\[C@@H](OC)[C@H](C)/C=C\CC(=O)OC)C=C[C@@H]1Oc1ccc(OC)cc1	·	·	·	·	·	13%
Cc1ccc(Cn2ncc3c(NN)ncnc32)cc1	?	?	·	27%	50µM*	-26%
CCOC(=O)c1cnc(-n2nc(C)cc2C)nc1Nc1ccc2c(c1)OCO2	?	·	-2%	·	-25%	4%
O=c1[nH]c(CSc2nnc3ccccn23)nc2cc(C(F)(F)F)ccc12	23%	·	0%	·	-17%	19%
COc1ccc(S(=O)(=O)NC(C)C(=O)Nc2ccccc2C(F)(F)F)cc1 (stereo not given)	11µM*	5%	·	19%	-4%	-6%
Cc1ccc(-n2cc[nH]c2=S)cc1C	?	35µM*	-4%	21%	-25%	79µM*
Cc1cnn(CCC(=O)NNC(=S)Nc2cccc(Cl)c2)c1	50µM*	-20%	-3%	42%	8%	19%
COc1ccc(N2CCN(C(CNS(=O)(=O)c3ccc4c(c3)OCCO4)c3ccco3)CC2)cc1 (stereo not given)	7.9µM*	?	-17%	?	?	8%
O=C(Nc1ccc(O)cc1)/C(=C\C=C\c1ccccc1)NC(=O)c1ccccc1	?	-35%	-22%	2%	?	19%
CCN1CCN(C(=O)Cn2ncc3c4ccccc4n(Cc4c(C)cc(C)cc4C)c3c2=O)CC1	-30%[59 µM]	-31%	·	10%	?	·
CCOc1ccc(NC(=O)CN2CCN(CC(=O)Nc3ccc(F)cc3)CC2)cc1	3%[12.7 µM]	-10%	5%	67%	1%	10%
CCn1c(SCC(=O)c2cc(C)ccc2C)nc2cc(S(=O)(=O)N3CCOCC3)ccc21	25µM*	-9%	-3%	20%	-9%	15%
Cc1cc(C)c2c(c1)-c1c(ssc1=S)C(C)(C)N2C(=O)CSc1nncn1C	5µM*	?	?	?	50µM*	50µM*
CCOC(=O)CCc1c(C)nc(SCc2ccc(C(=O)O)cc2)c(C#N)c1C	25%	-5%	1%	43%	2%	4%
Cc1ccc(CN2CCN(CC(=O)NCc3ccccc3Cl)C2=O)cc1	10%[59 µM]	-4%	·	18%	5%	·
COc1ccc(CNC(=O)CCc2c(C)nn(-c3ccc(N4CCCCC4)nn3)c2C)c(OC)c1	16%[59 µM]	89µM*	·	-8%	-31%	·
C#Cc1nc(Nc2cccc(Cl)c2)nc(NC2CCCC2)n1	·	-23%	·	·	·	·
COc1ccc(C2/C(=C(\O)c3ccc4c(c3)CC(C)O4)C(=O)C(=O)N2Cc2cccnc2)c(OC)c1 (stereo not given)	71µM*	-21%	·	13%	-13%	-1%
CC(C)(C)S(=O)(=O)c1cnc(-c2ccccn2)nc1N	·	?	-19%	17%	79µM*	14%
Cc1cc(C)c(NC(=O)Cn2c(=O)n(CCC(=O)NCc3ccc4c(c3)OCO4)c(=O)c3ccccc32)c(C)c1	-7%[59 µM]	3%	·	10%	-3%	·
O=C(O)C(Cc1ccccc1)n1c(=S)[nH]c2ccccc2c1=O (stereo not given)	?	14µM*	4%	48%	-10%	3%
Cc1n[nH]c(=O)nc1Nc1ccc(O)cc1	79µM*	-13%	·	11%	9%	-4%
COc1ccccc1C(=O)Nc1ccc(N2CCN(C(C)=O)CC2)cc1	6%	-3%	3%	25%	-5%	20%
O=C(/N=C1/c2ccccc2CN1c1ccccc1)Nc1ccccc1	12%[59 µM]	-13%	-1%	34%	-12%	1%
SMILES	G9a block	JMJD2A Tudor	L3MBTL1 inh	HP1b binding inh	BAZ2B inh	Sfp PPTase inh
CCCC[C@H](NC(=O)[C@H](CO)NC(=O)[C@H](Cc1ccc(O)cc1)NC(=O)[C@H](CO)NC(C)=O)C(=O)N[C@@H](CCC(=O)O)C(=O)N[C@@H](Cc1cnc[nH]1)C(=O)N[C@H](Cc1ccccc1)C(=O)N[C@@H](CCCNC(=N)N)C(=O)N[C@@H](Cc1c[nH]c2ccccc12)C(=O)NCC(=O)N[C@@H](CCCCN)C(=O)N1CCC[C@H]1C(=O)N[C@H](C(N)=O)C(C)C	·	·	·	·	·	13%
COc1cccc(NC(=O)c2ccc(-c3ccc([N+](=O)[O-])cc3)o2)c1	?	-21%	-7%	19%	-22%	20µM*
COc1ccc(OCC(=O)Nc2ccc3c(c2)nc2n3CCSC2)cc1	2µM*	-13%	-3%	3%	-1%	5%
Cc1cc(C)c2sc(N(CCCN(C)C)C(=O)c3ccc(S(=O)(=O)N4CCCc5ccccc54)cc3)nc2c1	45µM*	40µM*	-17%	-7%	11µM*	·
CC1=Nc2ccc(C)cc2/C1=C/c1c(N)n2c(S(=O)(=O)C(C)C)nsc2nc1=O	50µM*	-31%	-20%	15%	-36%	2%
O=C(C[C@@H]1C/C=C\CC[C@@H](Cc2ccc(F)cc2)C(=O)OC[C@@H]2CCCN2C1=O)N[C@H](CO)Cc1ccccc1	·	-21%	1%	17%	·	·
CC1=C(C(=O)Nc2ccc(C)cc2C)C(c2ccc[nH]2)n2ncnc2N1 (stereo not given)	15%[59 µM]	-3%	·	24%[57 µM]	5%	·
Cc1ccc(N=Nc2c(N)nn3c(C)cc(C)nc23)cc1	17%[59 µM]	-8%	-7%	13%	6%	17%
CCN(Cc1ccc(OC)c(F)c1)C(C)C(=O)Nc1ccc(S(=O)(=O)N2CCCC2)cc1 (stereo not given)	31%[2.33 µM]	-19%	-3%	31%	3%	·
Cc1csc(Nc2cccc3ccccc23)n1	45µM*	?	-19%	?	50µM*	1%
COC(=O)c1ccc(C(=O)OC)c(NC(=O)c2cc3nc(-c4ccc(C)cc4)cc(C(F)(F)F)n3n2)c1	2%[59 µM]	1%	·	17%	-12%	·
C=C(C)Cn1c(SCC(=O)Nc2ccccc2C)nc2sc3c(c2c1=O)CCCC3	-51%[59 µM]	-13%	·	-4%	-4%	·

Compound activity as filed in PubChem BioAssay.
